# In PubChem BioAssay (NCATS):
# Records with an inconclusive call do not appear. A call without a number means that no potency is given here. Calls of active or inactive are those of the source. The call rests on the fitted dose curve; in most records, active means well fitted curve in the direction sought with a large enough effect; inconclusive means small, poorly fitted or top-dose-only effect, or another doubt; inactive means no such curve, though single readings can be large; an effect the other way counts as inactive or inconclusive.
# Key:
# [1] = Quantitative High-Throughput drug screen in 47 multiple myeloma cell lines against the NCATS MIPE library collection: KMS12PE_JCRB cell viability assay (AID 1918972); further: nearly all actives have a fitted effect of over 30% in size
# Outline: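 Myeloma cells (500 per well) were exposed to MIPE 4.0 compounds by pin transfer and incubated 48 hours at 37C, 5% CO2. Viability was read as ATP by CellTiter-Glo luminescence, normalised to DMSO (100%) and media-only (0%) wells.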
# [2] = Quantitative High-Throughput drug screen in 47 multiple myeloma cell lines against the NCATS MIPE library collection: KMS26_JCRB cell viability assay (AID 1918975); further: nearly all actives have a fitted effect of over 45% in size
# Outline: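 Myeloma cell lines, 500 cells per well, exposed to MIPE 4.0 library compounds for 48 h at 37C, 5% CO2. Viability from ATP by CellTiter-Glo luminescence; normalised to DMSO (100%) and media-only (0%) wells.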
# [3] = Quantitative High-Throughput drug screen in 47 multiple myeloma cell lines against the NCATS MIPE library collection: MMM1_PLB cell viability assay (AID 1918976); further: nearly all actives have a fitted effect of over 35% in size
# Outline: (§1)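 Myeloma cells (500/well) treated with MIPE 4.0 compounds for 48 h at 37 °C, 5% CO2. Viability read as ATP via CellTiter-Glo luminescence after 5 min at RT; DMSO-only wells = 100%, media-only = 0% viability.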
# [4] = Quantitative High-Throughput drug screen in 47 multiple myeloma cell lines against the NCATS MIPE library collection: NCIH929_DSMZ cell viability assay (AID 1918978); further: nearly all actives have a fitted effect of over 35% in size
# Outline: as §1
# [5] = Quantitative High-Throughput drug screen in 47 multiple myeloma cell lines against the NCATS MIPE library collection: OCIMY1_PLB cell viability assay (AID 1918979); further: nearly all actives have a fitted effect of over 35% in size
# Outline: as §1
# [6] = Quantitative High-Throughput drug screen in 47 multiple myeloma cell lines against the NCATS MIPE library collection: MM1S_ATCC cell viability assay (AID 1918980); further: nearly all actives have a fitted effect of over 45% in size
# Outline: as §1
# [7] = Quantitative High-Throughput drug screen in 47 multiple myeloma cell lines against the NCATS MIPE library collection: KMS20_JCRB cell viability assay (AID 1918973); further: nearly all actives have a fitted effect of over 45% in size
# Outline: (§2)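 We plated 500 myeloma cells per well, pinned in MIPE 4.0 compounds, and incubated for 48 hours at 37C. ATP was then quantified with CellTiter-Glo, with DMSO and media-only wells defining 100% and 0%.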
# [8] = Quantitative High-Throughput drug screen in 47 multiple myeloma cell lines against the NCATS MIPE library collection: MOLP8_DSMZ cell viability assay (AID 1918977); further: nearly all actives have a fitted effect of over 45% in size
# Outline: as §1
# [9] = Quantitative High-Throughput drug screen in 47 multiple myeloma cell lines against the NCATS MIPE library collection: KMS21BM_JCRB cell viability assay (AID 1918974); details: ATP luminescence, 48 h; viability: at 45.8 µM (top of the series)
# Outline: as §2
# Potency means the concentration at half of the fitted maximal effect.
SMILES,Potency [1],Potency [2],Potency [3],Potency [4],Potency [5],Potency [6],Potency [7],Potency [8],Potency [9]
CCN1C[C@H](C)n2c(c(O)c3c(=O)n(Cc4ccc(F)c(Cl)c4)nc(C(=O)NC)c32)C1=O,inactive,inactive,2.64 µM (active),inactive,inactive,inactive,,,
CC(C)CN(C[C@H](O)[C@H](Cc1ccccc1)NC(=O)O[C@H]1CCOC1)S(=O)(=O)c1ccc(N)cc1,inactive,8.33 µM (active),,,inactive,16.6 µM (active),16.6 µM (active),inactive,
CC(C)Oc1cc(Nc2nc(N[C@@H](C)c3ccc(F)cn3)ncc2Cl)[nH]n1,23.5 µM (active),,,5.26 µM (active),,23.5 µM (active),4.69 µM (active),,
CC=C1C2C=C(C)CC1(N)c1ccc(=O)[nH]c1C2 (stereo unspecified),inactive,inactive,,inactive,inactive,inactive,inactive,inactive,
Cc1cn([C@@H]2C[C@@H](O)[C@H](CO)O2)c(=O)[nH]c1=O,inactive,inactive,,inactive,inactive,inactive,,inactive,
CC1(C)CC(=O)c2c(C(F)(F)F)nn(-c3ccc(C(N)=O)c(NC4CCC(O)CC4)c3)c2C1 (stereo unspecified),inactive,0.0469 µM (active),0.372 µM (active),0.105 µM (active),235 nM (active),0.148 µM (active),,0.0418 µM (active),
CCCCC[C@H](O)C=C[C@H]1[C@H](O)CC(=O)[C@H]1CCCCCCC(=O)O,inactive,inactive,8.33 µM (active),inactive,inactive,3.32 µM (active),,,
CC1CCN(c2cc(N3CCN(C)CC3)ccc2NC(=O)c2cc(C#N)c[nH]2)CC1,inactive,,23.5 µM (active),inactive,,,inactive,,
O=C(Nc1cccc2c(=O)cc(-c3nn[nH]n3)oc12)c1ccc(OCCCCc2ccccc2)cc1,20.9 µM (active),,,,,23.5 µM (active),14.8 µM (active),inactive,
CN1CC(=O)NC1=NC(=O)Nc1cccc(Cl)c1,inactive,18.7 µM (active),20.9 µM (active),16.6 µM (active),26400 nM (active),,,10.5 µM (active),
CC(C)(C)c1nc(-c2cccc(NS(=O)(=O)c3c(F)cccc3F)c2F)c(-c2ccnc(N)n2)s1,1.87 µM (active),inactive,,7.43 µM (active),,16.6 µM (active),,5.9 µM (active),
COc1cc2ncn(-c3cc(OCc4ccccc4S(C)(=O)=O)c(C#N)s3)c2cc1OC,inactive,inactive,5.9 µM (active),4.69 µM (active),inactive,,,,
Oc1cc(O)cc(C=Cc2ccc(O)c(O)c2)c1,18.7 µM (active),23.5 µM (active),23.5 µM (active),6.62 µM (active),,26.4 µM (active),,18.7 µM (active),
O=C(O)C1=CO[C@@H](O[C@@H]2O[C@H](CO)[C@H](O)[C@H](O)[C@H]2O)[C@@H]2C(CO)=CC[C@H]12,0.0743 µM (active),,,,inactive,16.6 µM (active),inactive,inactive,
C[C@@H]1C[C@H]2[C@@H]3CCC4=CC(=O)C=C[C@]4(C)[C@@]3(F)[C@@H](O)C[C@]2(C)[C@@]1(O)C(=O)CO,inactive,inactive,,inactive,inactive,0.0264 µM (active),,inactive,
CC1(C)[C@H]2CC[C@]3(C)[C@@H](C(=O)C=C4[C@@H]5C[C@@](C)(C(=O)O)CC[C@]5(C)CC[C@]43C)[C@@]2(C)CC[C@@H]1O,inactive,inactive,3.72 µM (active),inactive,,inactive,,,
Nc1nc(Cl)nc2c1ncn2[C@@H]1O[C@H](CO)[C@@H](O)[C@H]1F,0.833 µM (active),,2.09 µM (active),0.0332 µM (active),,,0.0264 µM (active),,
COc1ccc2c(c1)CC[C@H]1[C@@H]2CC[C@]2(C)[C@@H](NCCCCCCN3C(=O)C=CC3=O)CC[C@H]12,inactive,,,inactive,,,inactive,,
CO[C@H]1/C=C\O[C@@]2(C)Oc3c(C)c(O)c4c(O)c(c5c(nc6cc(C)ccn65)c4c3C2=O)NC(=O)C(C)=CC=C[C@H](C)[C@H](O)[C@@H](C)[C@@H](O)[C@@H](C)[C@H](OC(C)=O)[C@H]1C,11.8 µM (active),8.33 µM (active),0.0148 µM (active),,,,,,
CC[C@H]1OC(=O)[C@H](C)[C@@H](O[C@H]2C[C@@](C)(OC)[C@@H](O)[C@H](C)O2)[C@H](C)[C@@H](O[C@@H]2O[C@H](C)C[C@H](N(C)C)[C@H]2O)[C@](C)(O)C[C@H](C)C(=NOCOCCOC)[C@H](C)[C@@H](O)[C@]1(C)O,inactive,,,inactive,inactive,20.9 µM (active),,,

SMILES,Potency [1],Potency [2],Potency [3],Potency [4],Potency [5],Potency [6],Potency [7],Potency [8],Potency [9]
NC(=O)c1ccc(N(C(N)=O)c2c(F)cccc2F)nc1-c1ccc(F)cc1F,inactive,,inactive,5.26 µM (active),inactive,,,,
COc1ccc2c(c1)c(C1=C(c3c[nH]c4ccccc34)C(=O)NC1=O)cn2CCCN(C)C,16.6 µM (active),,,23.5 µM (active),,,,14.8 µM (active),
Cc1cc2nc3c(=O)[nH]c(=O)nc-3n(CC(O)C(O)C(O)CO)c2cc1C (stereo unspecified),inactive,,,inactive,,inactive,,inactive,
NC(=O)c1nnn(Cc2cc(Cl)c(C(=O)c3ccc(Cl)cc3)c(Cl)c2)c1N,6.62 µM (active),,20.9 µM (active),,,18.7 µM (active),,,
CC(=O)Nc1cccc(-n2c(=O)n(C3CC3)c(=O)c3c(Nc4ccc(I)cc4F)n(C)c(=O)c(C)c32)c1,,inactive,7.43 µM (active),0.0187 µM (active),3.3 nM (active),,0.0118 µM (active),,33.2 nM (active)
C=C[C@@H]1CN2CCC1C[C@@H]2C(O)c1ccnc2ccc(OC)cc12 (stereo partly specified),inactive,,11.8 µM (active),inactive,inactive,,,,
COc1cc2c(cc1OC)CC(=O)N(CCCN(C)C[C@H]1Cc3cc(OC)c(OC)cc31)CC2,20.9 µM (active),,7.43 µM (active),0.332 µM (active),,16.6 µM (active),,,
CC(C)n1c(C=C[C@H](O)C[C@H](O)CC(=O)O)c(-c2ccc(F)cc2)c2ccccc21,3.32 µM (active),,,13.2 µM (active),inactive,,,2.96 µM (active),
CCC[C@H](N[C@@H](C)C(=O)N1[C@@H]2CCCC[C@H]2C[C@H]1C(=O)O)C(=O)OCC,6.62 µM (active),,,inactive,,20.9 µM (active),,inactive,
Cc1cc(C(C)Nc2ccccc2)c2nc(N3CCOCC3)cc(=O)n2c1 (stereo unspecified),16.6 µM (active),,inactive,,inactive,0.332 µM (active),,inactive,
Cn1cc(-c2ccc3nnc(Sc4ccc5ncccc5c4)n3n2)cn1,5.26 µM (active),,16.6 µM (active),,inactive,4.18 µM (active),,,
OC[C@H]1O[C@@H](Oc2ccc(O)cc2)[C@H](O)[C@@H](O)[C@H]1O,,inactive,,,,,inactive,inactive,
O=C(NC[C@H](O)CO)c1ccncc1Nc1ccc(I)cc1F,14.8 µM (active),,inactive,8.33 µM (active),93.5 nM (active),18.7 µM (active),,,
O=C(O)c1ccc(O)c2ncc(N3CCOCC3)cc12,26.4 µM (active),inactive,,18.7 µM (active),,23.5 µM (active),,,
CCCCn1c(=O)n(Cc2ccccc2F)c(=O)c2[nH]c(Cc3ccc(NC(C)=O)cc3)nc21,inactive,,,inactive,,20.9 µM (active),,inactive,
CCCCN(CCCC)CC(O)c1cc(Cl)cc2c1-c1ccc(Cl)cc1C2=Cc1ccc(Cl)cc1 (stereo unspecified),inactive,,23.5 µM (active),26.4 µM (active),,23.5 µM (active),,,
COc1ccc(C=CC(=O)Nc2ccccc2C(=O)O)cc1OC,inactive,,,inactive,inactive,11.8 µM (active),,inactive,
COc1cc(C=CC(=O)O)ccc1O,inactive,,,inactive,,,,inactive,
NC(=O)c1ncn([C@@H]2O[C@H](CO)[C@@H](O)[C@@H]2O)n1,inactive,inactive,,inactive,inactive,8.33 µM (active),,,
CN(C)CCOc1ccc(C(=C(CCCl)c2ccccc2)c2ccccc2)cc1,inactive,,23.5 µM (active),inactive,inactive,1.18 µM (active),,18.7 µM (active),
